# High-throughput results deposited in PubChem by several laboratories.
# Efflux pump inh – antifungal efflux pump inhibition, Nile Red retention. inhibition, % at 10 µM. hit rate 0.44% among 330,000. AID 485275. S. cerevisiae Candida pump triplex;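 active means plate passing quality check with inhibition over a set limit, or well fluorescence over plate mean plus 4 SD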;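 further: Nile Red retained in pooled yeast measured as flow cytometry median fluorescence; 0% = buffer negative control and 100% = Enniatin B positive control; higher means more Nile Red kept so more efflux inhibition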
# Cardio protect – protects H9c2 cardiomyocytes from peroxide injury. H2O2 injury protection, ATPLite, 2 h. protection from H2O2 cell death, % at 20 µM. hit rate 0.63% among 360,000. AID 588492;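 active means compounds giving at least 50% protection of heart cells from peroxide-induced death in the single-dose screen, raw or plate-pattern-corrected value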;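 further: 0% = DMSO wells with peroxide and 100% = DMSO wells without peroxide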
# Cl transport mod – KCC2 (human) Cl- transport modulation | Q9H2X9 | KCC2 cells, thallium flux FluoZin-2 fluorescence | B-score of Tl+ flux slope (higher = more flux/activation; lower = inhibition) at 10 µM | hit rate 2.2% among 190,000 | AID 1456;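 active means thallium flux slope and its plate-corrected score both differing from the plate sample mean at a set confidence after two filtering rounds, in either direction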;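 further: slope of fluorescence scaled to starting intensity during 10 to 20 s after thallium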
# PHOSPHO1 block – blocks human PHOSPHO1 phosphatase activity. AID 1565. inhibition, % at 13.3 µM. hit rate 1.1% among 290,000. recombinant PHOSPHO1, absorbance phosphatase assay. Q8TCT1; in the data active means inhibition above about 60%
# Target sequence (Q8TCT1 whole entry, looked up): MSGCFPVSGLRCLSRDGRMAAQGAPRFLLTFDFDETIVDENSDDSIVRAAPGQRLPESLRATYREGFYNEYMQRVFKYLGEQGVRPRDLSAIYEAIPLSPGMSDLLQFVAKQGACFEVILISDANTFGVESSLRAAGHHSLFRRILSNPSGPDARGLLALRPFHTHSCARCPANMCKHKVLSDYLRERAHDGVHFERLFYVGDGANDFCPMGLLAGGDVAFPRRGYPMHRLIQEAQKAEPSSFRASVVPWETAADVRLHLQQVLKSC
# Calb FLC – C. albicans growth modulation with fluconazole. C. albicans CaCi-2 (fluconazole-resistant clinical isolate) + fluconazole, Alamar Blue growth, 48 h. growth inhibition, % (concentration not given with the values). hit rate 0.57% among 300,000. AID 1979;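 active means growth inhibition above about 58% in most replicates, limit read from the data, passing the limit was not always enough; inconclusive means exactly half the replicates above a set limit; inactive means most replicates below a set limit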;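 further: all wells also contain fluconazole at 8 µg/ml as a sub-toxic cotreatment; 0% = median of DMSO wells and 100% = median of geldanamycin control wells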
# Yeast cmpd fluor – counter-screen for efflux pump inhibitors: compound fluorescence. shares compounds with Efflux pump inh. S. cerevisiae AD/pABC3, flow cytometry. fluorescence ratio to DMSO, % at 10 µM. hit rate 4% among 1,700. AID 588517;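 active means fluorescence ratio to DMSO above its plate's cutoff, the plate mean ratio plus 5 SD, cut at about 210% in these data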;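 further: unstained yeast with no Nile Red so the signal is compound autofluorescence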
# CaMdr1 efflux inh – blocks the Candida albicans Mdr1 efflux pump in yeast. shares compounds with Efflux pump inh. S. cerevisiae AD/CaMDR1, Nile Red efflux, flow cytometry. inhibition, % at 10 µM. hit rate 1% among 1,700. AID 588518; in the data active means inhibition above about 26%;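 further: 0% = DMSO vehicle and 100% = reference inhibitor; higher means more Nile Red retained so more efflux inhibition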
# CaCdr2 efflux inh – Candida Cdr2 efflux pump inhibition | AID 588520 | S. cerevisiae AD/CaCDR2, Nile Red retention, flow cytometry | Nile Red retention ratio vs DMSO, % at 10 µM | hit rate 4% among 1,700 | shares compounds with Efflux pump inh; in the data active means Nile Red retention ratio vs DMSO above about 190%;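 further: higher ratio means more blocking of Cdr2 efflux of the dye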
# Cdr1 pump inh – inhibitors of Candida albicans Cdr1 efflux pump | shares compounds with Efflux pump inh | S. cerevisiae AD/CaCDR1, Nile Red efflux, flow cytometry | inhibition, % at 10 µM | hit rate 1% among 1,700 | AID 588522;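 active means inhibition above the screen-wide mean plus twice its standard deviation, cut at about 32% in these data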
# Numbers without * were called inactive; ? = inconclusive; . = no result given. A selection: hits, their analogues and other compounds. The true share with any hit is near 3.3%.
SMILES,Efflux pump inh,Cardio protect,Cl transport mod,PHOSPHO1 block,Calb FLC,Yeast cmpd fluor,CaMdr1 efflux inh,CaCdr2 efflux inh,Cdr1 pump inh
O=C(COC(=O)c1c(Cl)cccc1Cl)NCC1CCCO1 (centres undefined),9.0*,6,.,4,-12,111,0,119,0
CN(CC(=O)NC1CCCCC1)S(=O)(=O)c1ccc2c(c1)c(=O)n(C)c(=O)n2C,0,0,.,41,-3,.,.,.,.
O=C(CN1CCN(S(=O)(=O)c2ccccc2F)CC1)Nc1ccccc1C(=O)c1ccccc1,0.5*,2,-0.26,34,42,111,0,98,0
COc1ccc(CCn2c(-c3ccc(Cl)cc3)n[nH]c2=S)cc1OC,0,7,.,-63,1,.,.,.,.
Cc1cccn2c(=O)nc(SCC(=O)NCc3ccccc3)nc12,0,15,.,.,-1,.,.,.,.
Cc1ccc(-c2cc(C(=O)Nc3ccc(S(=O)(=O)Nc4onc(C)c4C)cc3)c3ccccc3n2)cc1,0.6*,-12,0.0028,44,24,114,0,94,0
COc1ccc(-c2nnc(NC(=O)c3ccc(F)cc3)o2)cc1,1.0*,68*,.,6,92*,100,0,125,0
COc1ccc2nc3n(c(=O)c2c1)-c1ncccc1C(=O)NC3C (centres undefined),.,5,.,.,.,.,.,.,.
O/N=C/c1ccc(-c2cc(Cl)ccc2Cl)o1,11*,-1,-1.7,9,-2,84,0,95,0
COc1cccc(NC(=O)COc2ccc(C)cc2)c1,0,-12,-0.047,-2,.,.,.,.,.
O=C(NC1CCCCC1)c1cc2ccccc2cc1O,1.1*,-8,-1.5,36,28,99,0,108,0
CC(=O)N(\C=C/C=C/C=C1\Sc2ccccc2C1=O)c1ccccc1,5.7*,-7,-0.56,-23,4,297*,0,149,0
O=C(NCCCN1CCOCC1)c1cc(-c2ccc(Cl)s2)nc2ccccc12,0,2,.,.,15,.,.,.,.
OC(COCc1ccc(Cl)cc1)CN1CCN(CC(O)COCc2ccc(Cl)cc2)CC1 (centres undefined),0,-3,-0.0016,0,6,.,.,.,.
COC(=O)C1=COC(C)C2CN3CCc4c([nH]c5cc(OC)c(OC)cc45)C3CC12 (centres undefined),0.9*,-3,0.37,25,-4,107,0,119,0
O=C(c1ccc(-n2ccnc2)cc1)N1CCCC(CO)(Cc2cccc(Cl)c2)C1 (centres undefined),0,-2,.,34,-7,.,.,.,.
O=C(C1CC1)N1CCc2cc(S(=O)(=O)NCCC3=CCCCC3)ccc21,0,-20,.,12,-1,.,.,.,.
Cc1cccc(C(=O)NC(=S)Nc2ccc(Cc3ccncc3)cc2)c1,0.7*,-16,0.52,42,17,103,0,121,0
CCN(CC)Cc1c(O)ccc2c(=O)c(-c3ccc4c(c3)OCCO4)coc12,0,-6,-1.1,-10,2,.,.,.,.
Oc1ccc(/C=N/NC(=S)NC2CC3CCC2C3)cc1 (centres undefined),0,-10,0.44,25,-6,.,.,.,.
O=C(Nc1ccccc1N1CCCCC1)c1cc(S(=O)(=O)N2CCOCC2)ccc1Cl,0,-6,.,.,1,.,.,.,.
COc1ccc(C(C)=O)cc1CSc1nc2cc(C(=O)O)ccc2c(=O)n1Cc1ccccc1,5.8*,-2,-0.43,5,15,98,0,108,0
CC(C)(C)c1ccc(OCCOc2ccc(C(C)(C)C)cc2NC=O)c(NC=O)c1,0.6*,-18,-2.8,39,24,108,0,108,0
COc1ccc([C@H]2CC(=O)C=C(c3ccnc4ccc(Cl)cc34)C2)cc1,67*,-8,.,.,.,105,0,102,0
CCN(C(=O)CSc1nnc(-c2ccccc2OC)n1N)c1c(N)n(Cc2ccccc2)c(=O)[nH]c1=O,.,6,.,.,.,.,.,.,.
SMILES,Efflux pump inh,Cardio protect,Cl transport mod,PHOSPHO1 block,Calb FLC,Yeast cmpd fluor,CaMdr1 efflux inh,CaCdr2 efflux inh,Cdr1 pump inh
N=c1sccn1CC(=O)Nc1cccc(Oc2ccccc2)c1,0,-4,.,38,-5,.,.,.,.
CCOC(=O)c1c(C)[nH]c(C(=O)OCC(O)=C(C#N)c2nc3ccccc3[nH]2)c1C,.,14,.,.,.,.,.,.,.
CCN1C(=O)c2cccc3c(S(=O)(=O)N(C(=O)c4cccnc4)c4ccc(OC)cc4)ccc1c23,13*,43,-1.2,-5,11,101,0,100,0
CCN1C(=O)c2cccc3c(S(=O)(=O)N(C(=O)c4ccncc4)c4ccc(OC)cc4)ccc1c23,0,-6,-0.19,-10,12,.,.,.,.
Cc1cc(C(=O)COC(=O)c2ccc[nH]c2=O)c(C)n1-c1ccc(F)cc1,28*,-17,0.39,-24,1,115,0,112,0
COc1ccc(OC)c(NC(=O)C2CCN(C(=O)c3cccs3)CC2)c1,0,-2,-0.069,-16,6,.,.,.,.
O=C(CSc1nc2ccc(Cl)cc2[nH]1)N1CCN(C(=O)c2ccco2)CC1,14*,1,-1,-6,1,101,0,89,0
Cc1noc(C)c1COc1ccccc1C(=O)N1CCN(c2cccc(C(F)(F)F)c2)CC1,1.1*,2,.,.,.,112,0,110,0
Cc1ccc(Cl)cc1N1CCN(c2cccc[n+]2C)CC1,2.2*,-1,0.86,40,-12,95,0,92,0
Cc1ccc(-c2csc(/C(C#N)=C/Nc3ccccc3SC(F)(F)F)n2)c(C)c1,0.5*,-23,0.25,1,4,163,3,116,1
COC(=O)Cn1c(CN2CCOCC2)nc2c1c(=O)[nH]c(=O)n2C,1.2*,23,0.91,19,6,108,0,104,0
CCCc1cc2c(=O)c(-c3nc4ccccc4s3)c(COCC(=O)O)oc2cc1O,.,-2,0.024,-31,.,.,.,.,.
COc1ccc(S(=O)(=O)N2CCC3(CC2)CC(=O)c2ccccc2O3)cc1C,0,14,.,.,-9,.,.,.,.
CC(=O)Nc1cc(-c2cccc(C(=O)N(C)C)c2)cn2c(-c3ccccc3)cnc12,.,19,.,.,.,.,.,.,.
CCc1nnc(NC(=O)c2ccc(-c3ccc(C(C)=O)cc3)o2)s1,0,17,.,.,.,.,.,.,.
CC(C)[C@H](NS(=O)(=O)c1ccc2c(c1)OCCO2)C(=O)OCC(=O)Nc1cccc(Cl)c1Cl,16*,-2,-0.46,-2,-32,115,0,97,0
CC1Oc2ccccc2N(CC(=O)c2ccc(F)cc2)C1=O (centres undefined),1.1*,0,-0.5,7,-6,100,0,100,0
S=C(/N=c1/sccn1Cc1ccccc1)NC1CC1,1.3*,-5,.,2,24,101,0,106,0
